Compound activity (PubChem)
This is a sample that favours compounds with a hit; in the whole collection about 9.8% have one here.
CBFb-RUNX1 inh: qHTS Assay for Compounds Blocking the Interaction Between CBF-beta and RUNX1 for the Treatment of Acute Myeloid Leukemia; Runt-related transcription factor 1 (Homo sapiens) + Core-binding factor subunit beta …; AlphaScreen CBFb-His/RUNX1-biotin binding, biochemical; Potency, µM (highest dose often 59.8 µM), actives largely listed as inhibitors; 230,000 tested, under 10 active
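His-tagged CBF-beta and biotinylated RUNX1 (30 nM each) were premixed 20 min at room temperature, exposed to compound for 15 min, then given nickel-chelate and streptavidin AlphaScreen beads (50 ng each). After 90 min, AlphaScreen signal was read.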
JMJD2E inh: qHTS Assay for Inhibitors of Human Jumonji Domain Containing 2E (JMJD2E). actives 1.6% (n = 230,000). Lysine-specific demethylase 4E (Homo sapiens), B2RXH2. Potency, µM (titrated, usually from 57.1 µM), actives largely listed as inhibitors. JMJD2E catalytic domain, FDH-coupled NADH fluorescence (FDH is formaldehyde dehydrogenase); note: nearly all actives have a fitted effect of over 50% in size
ALDH1A1 inh: qHTS Assay for Inhibitors of Aldehyde Dehydrogenase 1 (ALDH1A1). Aldehyde dehydrogenase 1A1 (Homo sapiens), P00352. Purified ALDH1A1, NADH fluorescence, propionaldehyde substrate. Potency, µM (highest dose often 75.3 µM), actives largely listed as inhibitors. actives 7.3% (n = 220,000); active = well fitted inhibition curve with a large enough effect, not every such curve was filed as active; inconclusive = small, poorly fitted or top-dose-only effect, or another doubt; inactive = no such curve, though single readings can be large or run the other way
Target sequence (P00352 whole entry, looked up): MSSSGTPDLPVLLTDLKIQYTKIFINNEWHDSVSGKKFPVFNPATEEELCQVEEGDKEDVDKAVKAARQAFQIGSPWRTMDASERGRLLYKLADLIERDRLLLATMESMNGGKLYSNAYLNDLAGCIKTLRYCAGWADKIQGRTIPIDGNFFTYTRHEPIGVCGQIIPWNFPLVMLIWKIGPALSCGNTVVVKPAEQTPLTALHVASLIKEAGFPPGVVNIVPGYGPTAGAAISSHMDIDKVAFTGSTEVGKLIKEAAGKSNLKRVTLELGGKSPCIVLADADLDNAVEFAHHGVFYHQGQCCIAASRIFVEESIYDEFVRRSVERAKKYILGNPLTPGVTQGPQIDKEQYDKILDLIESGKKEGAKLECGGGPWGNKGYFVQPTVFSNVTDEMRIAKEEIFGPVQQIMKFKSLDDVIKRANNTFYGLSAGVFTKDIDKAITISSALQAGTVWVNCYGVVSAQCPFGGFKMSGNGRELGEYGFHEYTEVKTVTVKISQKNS
HTT ATP protect: qHTS Multiplex Assay to Identify Dual Action Probes in a Cell Model of Huntington: Cytoprotection (ATP). Potency, µM (series often up to 56.4 µM), hits mostly activators. PC12 HTT-Q103 induced, cytoprotection, ATP luminescence, 40 h. actives 0.14% (n = 230,000). AID 1471, 2008; note: nearly all actives have a fitted effect of over 45% in size
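Cells were plated at 1500 per well in phenol red-free DMEM with 5% equine and 5% calf serum. Tebufenozide (100 nM final) and compounds were added, then ATPlite reagent, and luminescence was read.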
HPGD inh: qHTS Assay for Inhibitors of HPGD (15-Hydroxyprostaglandin Dehydrogenase); Potency, µM, actives largely listed as inhibitors; purified HPGD, NADH fluorescence kinetic, PGE2 substrate; 15-hydroxyprostaglandin dehydrogenase [NAD(+)] (Homo sapiens), P15428; actives 4.3% (n = 150,000); AID 894, 2007; active = well fitted inhibition curve with a large enough effect, not every such curve was filed as active; inconclusive = small, poorly fitted or top-dose-only effect, or another doubt; inactive = no such curve, though single readings can be large or run the other way
Target sequence (P15428 whole entry, looked up): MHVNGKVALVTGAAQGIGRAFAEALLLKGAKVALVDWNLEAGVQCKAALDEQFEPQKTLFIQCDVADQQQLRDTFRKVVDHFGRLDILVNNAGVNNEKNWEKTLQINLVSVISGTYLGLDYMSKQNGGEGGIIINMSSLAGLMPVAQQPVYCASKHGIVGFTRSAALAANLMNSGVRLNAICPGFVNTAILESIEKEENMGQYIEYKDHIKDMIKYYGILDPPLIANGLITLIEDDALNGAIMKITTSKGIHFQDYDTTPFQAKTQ
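20 nM HPGD preincubated 15 min at room temperature with compound in 50 mM Tris-HCl pH 8, 0.01% Tween 20. Started with 1 mM NAD+ and 30 uM prostaglandin E2; NADH fluorescence (360/450 nm) read 5 times over 30-s intervals, last minus first.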
HttQ103 aggreg: qHTS Multiplex Assay to Identify Dual Action Probes in a Cell Model of Huntington: Aggregate Formation (GFP) | PC12 HttQ103-GFP aggregates, Acumen cytometry, 40 h | Potency, µM (top dose mostly 46.1 µM), actives largely listed as inhibitors | actives 1.1% (n = 220,000); note: nearly all actives have a fitted effect of over 60% in size
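PC12 cells with ecdysone-inducible HTT exon1 Q103-GFP, induced by 100 nM tebufenozide, given compounds in a concentration series. GFP aggregates (1–25 um, 6 SD above background) counted in lysates by laser-scanning cytometry, 488 nm excitation.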
Numbers stand for hits; ! = a repeat was not active; [ ] = remark or other dose. Unless noted, calls come from the whole dose curve; as a rule, active = well fitted curve in the direction sought with a large enough effect; inconclusive = small, poorly fitted or top-dose-only effect, or another doubt; inactive = no such curve, though single readings can be large; an effect the other way counts as inactive or inconclusive.

How did O=C(NCC1COc2ccccc2O1)C1CCC(CNc2c(N3CCCCC3)c(=O)c2=O)CC1 (centres undefined) do in these assays?
CBFb-RUNX1 inh: inactive; JMJD2E inh: inactive; ALDH1A1 inh: inactive; HTT ATP protect: inactive; HPGD inh: 14µM; HttQ103 aggreg: inactive

What do the screens show for `Cc1[nH]c2ccccc2c1C1(O)C(=O)N(Cc2ccc3c(c2)OCO3)c2ccccc21` (centres undefined)?
CBFb-RUNX1 inh: inactive; JMJD2E inh: inconclusive; ALDH1A1 inh: 0.71µM; HTT ATP protect: inactive; HPGD inh: inactive; HttQ103 aggreg: inconclusive

How did COc1ccc(C(=O)N2CCC(C(=O)O)CC2)cc1 do in these assays?
CBFb-RUNX1 inh: inactive; JMJD2E inh: inactive; ALDH1A1 inh: inactive; HTT ATP protect: inactive; HPGD inh: inactive; HttQ103 aggreg: inactive

How did CCOC(=O)N1CCN(c2ccc(C(=O)c3ccccc3)cc2F)CC1 do in these assays?
CBFb-RUNX1 inh: inactive; JMJD2E inh: inactive; ALDH1A1 inh: inconclusive; HTT ATP protect: inactive; HPGD inh: 28.2µM; HttQ103 aggreg: inactive

How did O=C(/C=C/c1ccccc1)Oc1ccccc1C(=S)N1CCOCC1 do in these assays?
CBFb-RUNX1 inh: inactive; JMJD2E inh: inactive; ALDH1A1 inh: inconclusive; HTT ATP protect: inactive[10 µM]; HttQ103 aggreg: inactive[9.22 µM]

Results for O=C(NN1C(=O)C2C3C=CC(O3)C2C1=O)c1cccc(Br)c1 (centres undefined) ?
CBFb-RUNX1 inh: inactive; JMJD2E inh: inactive; ALDH1A1 inh: 28.2µM; HTT ATP protect: inconclusive; HttQ103 aggreg: inactive

Results for CN(C)c1ccc2c3c(cccc13)C(=O)N(c1ccccc1)C2=O ?
CBFb-RUNX1 inh: inconclusive; JMJD2E inh: inactive; ALDH1A1 inh: inactive; HTT ATP protect: inactive[10 µM]; HttQ103 aggreg: inactive[9.22 µM]

How did O=C(/C=C/c1ccco1)NC(=S)Nc1ccc(Cl)cn1 do in these assays?
CBFb-RUNX1 inh: inconclusive; JMJD2E inh: inconclusive; ALDH1A1 inh: 10µM; HTT ATP protect: inactive; HPGD inh: inactive; HttQ103 aggreg: inconclusive

What do the screens show for `O=C1COc2ccc(C(=O)CSc3nnc(Cc4cccs4)n3-c3ccccc3)cc2N1`?
CBFb-RUNX1 inh: inactive; JMJD2E inh: inactive; ALDH1A1 inh: 3.2µM; HTT ATP protect: inactive; HPGD inh: inactive; HttQ103 aggreg: inactive[9.22 µM]

Results for CC(=O)OCC(=O)Nc1ccccc1C ?
CBFb-RUNX1 inh: inactive; JMJD2E inh: inactive; ALDH1A1 inh: inactive; HTT ATP protect: inactive; HttQ103 aggreg: inactive

How did C/C=C/Cn1c(SCCCc2ccccc2)nc2c1c(=O)[nH]c(=O)n2C do in these assays?
CBFb-RUNX1 inh: inactive; JMJD2E inh: inactive; ALDH1A1 inh: inconclusive; HTT ATP protect: inactive; HPGD inh: inactive; HttQ103 aggreg: inactive

How did COc1ccc(/C=N/NC(=O)c2cccc(NC(=O)c3ccccc3Cl)c2)cc1OC do in these assays?
CBFb-RUNX1 inh: inactive; JMJD2E inh: inactive; ALDH1A1 inh: 3.98µM; HTT ATP protect: inactive; HttQ103 aggreg: inactive

Results for CC(C)c1ccc(NC(=O)C2CC(=O)Nc3nc4ccccc4n32)cc1 (centres undefined) ?
CBFb-RUNX1 inh: inactive; JMJD2E inh: inactive; HTT ATP protect: inactive[10 µM]; HttQ103 aggreg: inactive[9.22 µM]

Results for COc1ccccc1C(=O)/C=C/c1ccc(N2CCCCC2)c([N+](=O)[O-])c1 ?
CBFb-RUNX1 inh: inactive; JMJD2E inh: inactive; ALDH1A1 inh: 6.3µM; HTT ATP protect: inactive[10 µM]; HPGD inh: inactive; HttQ103 aggreg: inconclusive

What do the screens show for `O=c1cnc2cnc(Oc3cccc(Cl)c3)nc2n1C1CC1`?
ALDH1A1 inh: inactive; HTT ATP protect: inconclusive; HPGD inh: inactive

Results for COC(=O)C1=C(C)N(Cc2ccccc2)c2c(C(=O)OC)c(C(=O)OC)c(C(=O)OC)c(=O)n2C1c1ccccc1 (centres undefined) ?
CBFb-RUNX1 inh: inactive[13.1 µM]; ALDH1A1 inh: inactive[13.5 µM]; HTT ATP protect: inactive[10 µM]

What do the screens show for `COc1ccc(CCNC(=O)CSc2ccsc2[N+](=O)[O-])c(OC)c1`?
CBFb-RUNX1 inh: inactive; JMJD2E inh: inactive; ALDH1A1 inh: 14.1µM; HTT ATP protect: inactive[10 µM]; HttQ103 aggreg: inactive

How did COc1ccc(Cc2n[nH]c(=S)n2N)cc1OC do in these assays?
CBFb-RUNX1 inh: inactive; JMJD2E inh: inactive; ALDH1A1 inh: 10µM; HTT ATP protect: inactive; HttQ103 aggreg: inactive

What do the screens show for `O=[N+]([O-])c1ccc(Cl)cc1N1CCCCC1`?
CBFb-RUNX1 inh: inactive; JMJD2E inh: inactive; ALDH1A1 inh: 18µM; HTT ATP protect: inactive[10 µM]; HttQ103 aggreg: inactive[9.22 µM]

Results for O=C(CCS(=O)(=O)Cc1ccccc1F)N1CCc2ccccc2C1 ?
CBFb-RUNX1 inh: inactive; JMJD2E inh: inactive; ALDH1A1 inh: 3.5µM; HTT ATP protect: inactive; HPGD inh: inactive; HttQ103 aggreg: inactive

How did CSc1nnc(-c2ccccc2)c(-c2ccccc2)n1 do in these assays?
CBFb-RUNX1 inh: inactive; JMJD2E inh: inactive; HTT ATP protect: inactive[10 µM]; HttQ103 aggreg: inactive[9.22 µM]

How did CSc1cccc(NC(=S)N2CCCN(Cc3ccccc3F)C2)c1 do in these assays?
CBFb-RUNX1 inh: inactive; JMJD2E inh: inactive; ALDH1A1 inh: inconclusive; HTT ATP protect: inactive; HttQ103 aggreg: inactive

Results for O=[N+]([O-])c1cnc2ccccc2c1 ?
CBFb-RUNX1 inh: inactive; JMJD2E inh: inactive; ALDH1A1 inh: 10µM; HPGD inh: inactive; HttQ103 aggreg: inactive

How did CCCCCc1cc(O)c2c(C)cc(=O)oc2c1 do in these assays?
CBFb-RUNX1 inh: inactive; JMJD2E inh: inactive; ALDH1A1 inh: 1.8µM; HTT ATP protect: inactive[10 µM]; HPGD inh: inactive; HttQ103 aggreg: 25µM

What do the screens show for `Cc1cnc(CNc2cc(-c3ccccc3C)ncn2)cn1`?
ALDH1A1 inh: inactive; HTT ATP protect: inactive

Results for CCCN1CCC(=NNc2ccc(C(=O)O)cc2)CC1 ?
CBFb-RUNX1 inh: inactive; JMJD2E inh: inactive; ALDH1A1 inh: 25µM; HTT ATP protect: inactive; HttQ103 aggreg: inactive
